Rows were chosen to be rich in hits. Some 12% of all compounds tested hit in one or more screens of this group.
Sfp inh – inhibitors of Bacillus subtilis Sfp phosphopantetheinyl transferase; actives 3.5% (n = 310,000); Biochemical Sfp PPTase activity, qHTS; Potency, µM, for the others: largest response in the series, negative = inhibition, hits mostly inhibitors; Q9F4F7; AID 1490;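 further: the enzyme is Sfp with the accession as filed and its product quenches rhodamine fluorescence; 0% = enzyme reaction without inhibitor and -100% = no enzyme wells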
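With Hepes-Na pH 7.6 buffer containing 10 mM MgCl2, Sfp (15 nM) modified BHQ-2-YbbR (12.5 uM) using rhodamine-CoA (5 uM). Two reads 30 minutes apart at 525/598 nm yielded each well's rate.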
HP1b chromo inh – blocks HP1-beta chromodomain binding to methylated histone tails; Potency, µM (series often up to 114 µM), without a hit: top-dose activity change, negative = inhibition, most hits filed as inhibitors; actives 0.56% (n = 390,000); P83916; AlphaScreen HP1-beta / biotin-H3K9me3 peptide binding; further: nearly all actives have a fitted effect of over 70% in size
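HP1-beta protein (50 nM final) preincubated 30 min at room temperature with biotinylated H3(1-18)K9me3 peptide (50 nM) in PBS pH 7.4, 0.01% Tween-20, then compound added for 30 min. AlphaScreen streptavidin donor/nickel chelate acceptor beads (10 ug/mL final), 30 min dark, luminescence read.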
G9a inh – blocks human histone lysine methyltransferase G9a; Potency, µM (series often up to 102 µM), without a hit: top-dose activity, negative = inhibition, hits mostly inhibitors; actives 8.8% (n = 350,000); G9a H3K9 monomethylation, AlphaScreen, 2 h; AID 504332; Q96KQ7; further: on the % scale 0 is the no-effect control and ±100 the full control effect; nearly all actives have a fitted effect of over 75% in size
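Step 1: enzyme (final 20 nM) with compound, 15 min RT. Step 2: substrate peptide 500 nM and SAM 20 uM, 2 h RT. Step 3: anti-H3K9me1 antibody and AlphaScreen beads, 10 min, then plate read.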
BAZ2B block – BAZ2B (human) inhibition; AlphaScreen BAZ2B-H3K14Ac peptide displacement; Q9UIF8; Potency, µM (series often up to 114 µM), for the others: at the highest dose activity change, negative = inhibition, most hits filed as inhibitors; actives 4.4% (n = 360,000); further: on the % scale 0 is the no-effect control and ±100 the full control effect; nearly all actives have a fitted effect of over 60% in size
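Multi-concentration screen (max 110 uM) measuring displacement of acetylated histone H3 peptide from BAZ2B by AlphaScreen, using 50 nM protein, 50 nM peptide and 10 ug/mL streptavidin donor plus Ni-chelate acceptor beads.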
JMJD2A Tudor – inhibitors of human JMJD2A Tudor domain. AID 504339. Potency, µM (top dose mostly 114 µM), for the others: top-dose activity change, negative = inhibition, actives largely listed as inhibitors. actives 4.4% (n = 390,000). AlphaScreen JMJD2A-Tudor / H3K4me3 peptide binding. O75164; further: on the % scale 0 is the no-effect control and ±100 the full control effect; nearly all actives have a fitted effect of over 50% in size
Target sequence (O75164 whole entry, looked up, the tested form may be a part): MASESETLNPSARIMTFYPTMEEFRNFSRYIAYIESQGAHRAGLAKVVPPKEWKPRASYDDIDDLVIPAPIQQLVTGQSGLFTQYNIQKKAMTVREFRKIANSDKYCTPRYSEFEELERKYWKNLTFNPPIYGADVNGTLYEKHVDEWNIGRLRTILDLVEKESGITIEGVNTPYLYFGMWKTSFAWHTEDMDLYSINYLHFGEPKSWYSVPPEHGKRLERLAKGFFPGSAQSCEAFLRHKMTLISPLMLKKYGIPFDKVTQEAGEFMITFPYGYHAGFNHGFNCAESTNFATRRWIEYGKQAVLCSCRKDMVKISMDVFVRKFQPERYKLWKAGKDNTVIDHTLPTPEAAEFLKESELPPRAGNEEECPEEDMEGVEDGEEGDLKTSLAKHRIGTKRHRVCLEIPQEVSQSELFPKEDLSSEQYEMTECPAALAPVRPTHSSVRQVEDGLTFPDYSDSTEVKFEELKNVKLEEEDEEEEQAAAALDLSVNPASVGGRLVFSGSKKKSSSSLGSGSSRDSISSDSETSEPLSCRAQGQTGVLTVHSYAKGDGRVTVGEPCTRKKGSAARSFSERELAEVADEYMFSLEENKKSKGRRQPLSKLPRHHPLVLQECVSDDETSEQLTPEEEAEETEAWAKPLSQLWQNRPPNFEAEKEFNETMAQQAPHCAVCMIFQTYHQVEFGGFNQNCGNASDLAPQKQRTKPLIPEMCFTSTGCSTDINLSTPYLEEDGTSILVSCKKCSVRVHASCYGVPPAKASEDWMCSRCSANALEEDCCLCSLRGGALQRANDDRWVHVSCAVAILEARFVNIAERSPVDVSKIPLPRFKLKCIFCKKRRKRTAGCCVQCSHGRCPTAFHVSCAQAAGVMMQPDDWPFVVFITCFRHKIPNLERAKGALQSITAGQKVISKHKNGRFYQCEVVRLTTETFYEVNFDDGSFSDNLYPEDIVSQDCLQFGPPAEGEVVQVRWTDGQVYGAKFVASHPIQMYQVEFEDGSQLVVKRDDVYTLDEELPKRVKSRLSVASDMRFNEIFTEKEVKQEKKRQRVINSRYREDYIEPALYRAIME
L3MBTL1 block – inhibitors of human L3MBTL1; AlphaScreen L3MBTL1–H3K9me1 peptide binding; Potency, µM (top dose mostly 57.1 µM), inactives show at the top dose activity, negative = inhibition, actives largely listed as inhibitors; actives 0.66% (n = 230,000); Q9Y468; further: on the % scale 0 is the no-effect control and ±100 the full control effect; nearly all actives have a fitted effect of over 60% in size
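L3MBTL1 (50 nM) pre-complexed 30 min with biotinylated H3(1-15)K9me1 peptide (75 nM), then compounds added for 30 min at room temperature; AlphaScreen streptavidin donor/nickel chelate acceptor beads (10 ug/mL final) read after 30 min dark incubation.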
* hit, by the source's call; ? = inconclusive; / = no result shown; [ ] = dose if it differs, or a comment. The call rests on the fitted dose curve; in most records, active means well fitted curve in the direction sought with a large enough effect; inconclusive means small, poorly fitted or top-dose-only effect, or another doubt; inactive means no such curve, though single readings can be large; an effect the other way counts as inactive or inconclusive. Potency means the concentration at half of the fitted maximal effect.

SMILES	Sfp inh	HP1b chromo inh	G9a inh	BAZ2B block	JMJD2A Tudor	L3MBTL1 block
CCOC(=O)C1CCCN(CC(O)COc2ccc(OC)cc2C(C)(C)C)C1 (stereo not given)	-12%	7.9µM*	13µM*	50µM*	?	-2%
CC(=O)c1cc(CN2CCC(N3CCC(C(=O)N4CCCC4)CC3)CC2)cs1	22µM*	32%	11µM*	-35%	4%[11.4 µM]	-12%
S=C(Nc1ccc2nsnc2c1)N1CCCCC1	?	-1%	16µM*	0%	-5%	-1%
CCCCn1c(N)c(N(CCC(C)C)C(=O)CC2CCCCC2)c(=O)[nH]c1=O	/	22%	?	-2%	-8%	8%
Cn1cccc1C(=O)OCC(=O)c1cc2ccccc2o1	-9%	-8%	45µM*	-22%	?	-11%
O=C1OC(Nc2ccc(F)c([N+](=O)[O-])c2)c2ccccc21 (stereo not given)	-8%	22%	-34%	-32%	-6%	/
O=C(O)CC(c1ccccc1)n1cccc1 (stereo not given)	14%	29%	-8%	-37%	9%	-1%
COc1ccc2c(c1)Cc1sc(NC(=O)c3cccnc3)nc1-2	-85%	34%	45µM*	-29%	-10%[11.4 µM]	?
CC1(c2ccccc2)CC(c2ccccc2)=Nc2ccccc2N1 (stereo not given)	15%	7%	/	?	-19%	-4%
Cc1nc(N2CCOCC2)c2nc(-c3ccccc3)n(CCCN3CCOCC3)c2n1	28%	/	/	/	/	/
O=C(CN1C(=O)/C(=C/c2ccccc2F)Sc2ccccc21)NCC1CCCO1 (stereo not given)	-20%	-4%[57 µM]	/	-2%	-26%	/
CC(C)CC(=O)NC(=S)Nc1cccc2nsnc12	?	41%	35µM*	-12%	-13%	/
COC(=O)C/C=C\[C@@H](C)[C@@H](/C=N\O[C@@H](C)CN1CCCCc2nc(C)c(C)cc21)NS(=O)(=O)c1ccc(C)cc1	4%	/	/	/	/	/
CCC(=O)NC(c1ccc(N(C)C)cc1)c1c(O)ccc2ccccc12 (stereo not given)	2%	?	10µM*	28µM*	50µM*	-8%
COc1ccccc1NS(=O)(=O)c1ccc2oc(N)nc2c1	?	-9%	25µM*	2%	-8%	/
CC1CCN(C(=S)NC(=O)c2cccs2)CC1	5%	23%	45µM*	-19%	-10%	/
CC(=O)Nc1ccc(N2C(=O)CSC2c2ccc([N+](=O)[O-])cc2)cc1 (stereo not given)	10%	-16%	-4%	-16%	-17%	/
O=C(O)c1ncn(Cc2ccccc2)c1C(=O)O	50µM*	55%	10µM*	32µM*	6.3µM*	-6%
COC(=O)CSc1ncc2c(n1)-c1ccccc1N(Cc1cccc(F)c1)S2(=O)=O	/	1%	5%[59 µM]	-14%	-19%	/
O=c1ccc(=O)n(-c2ccccc2)[nH]1	50µM*	?	14µM*	-1%	79µM*	9%
CN(c1ccc(C(=O)N2CCN(Cc3ccccc3)CC2)cc1)S(=O)(=O)c1ccc(Cl)cc1	5%	7%	?	-28%	-27%	/
CS/C(=N\S(=O)(=O)c1cccs1)Nc1ccc(Br)cc1F	22%	26%	?	-3%	-6%	6%
CC(=O)c1cccc(NC(=O)COC(=O)CCC(=O)c2cccs2)c1	/	5%	10%[0.501 µM]	-3%	-10%	9%
CC1CCN(S(=O)(=O)c2nnc(NC(=O)c3ccc(C(C)C)cc3)s2)CC1	/	-17%	14µM*	?	?	/
Cc1cc(Cl)ccc1OCc1cc(=O)n2c3c(sc2n1)CCCC3	/	51%	2%[59 µM]	-3%	5%	/
Nc1nc(C2CC(=O)OC23CCCCC3)cs1 (stereo not given)	-3%	14%	2%[59 µM]	-2%	2%	16%

Assay outcomes: PubChem BioAssay, National Center for Advancing Translational Sciences (NCATS)
